Screen size: about 69,000 compounds; about 8,600 (12%) showed an effect of 50% or more. Only a selection was taken, and strong results are over-represented in it overall.

The test system of this test is Plasmodium berghei. Description: Screen against P. berghei liver stage (PbLuc), transformed with Luciferase, at 10uM. The test is classed as functional, HepG2. Conditions: tested at 10 uM.
As to `Nc1nccc(-c2c[nH]nc2C2CCCCC2)n1`, the INHIBITION was found to be 41.2%.
The result for `NC(=O)CC1CCCN(c2cncc(OCc3ccccc3)n2)C1` (centres undefined) reads 27.6%; that for `CCC1CCCCCN1C(=O)c1ccc(N2CCC(O)CC2)cc1` (centres undefined), -45.2%; that for `OCCOCCNCC1(c2ccc(F)cc2)CCOC1` (centres undefined), 31.6%.
In the case of `CC(C)CN1CCN(C)C(CCO)C1` (centres undefined) it was 34.4%; in that of `CCC(=O)NC1CCCN(C(=O)Nc2cc(-c3ccccc3)on2)C1` (centres undefined), 52.6%; in that of `O=C1[C@@H]2C[C@H](O)CCN2C(=O)CN1CCSc1ccccn1`, -19.41%.
The result for `CC(NC(=O)NCCn1ccnc1)c1nncn1C` (centres undefined) reads 39.3%; that for `CCn1nc(C)c(NC(=O)c2nnn(Cc3ccccc3)c2OC)c1C`, 27.5%.
Regarding `O=C(CCc1cc(O)no1)N1CCC(Cc2ccc(F)cc2)CC1`, the INHIBITION stood at -3.12%.
The result for `CN(C)C(=O)c1nnn(-c2ccc(Br)cc2)n1` reads 28.4%; that for `CC(C)CCN1CCC2(CNS(=O)(=O)c3cccnc3O2)C1` (centres undefined), 67.3%; that for `COc1cc(CN)c(OC)c2c1OCO2`, -3.48%.
In the case of `CC(C)c1cc(N2CCSCC2)n2nccc2n1` it was -6.03%.
Turning to `CCC(O)CN(Cc1cccc(C(=O)N(C)C)c1)c1ccccc1` (centres undefined), the INHIBITION is recorded as 2.93%.
In the case of `Cc1ccsc1CNCc1c(C(C)C)nn(C)c1N1CCOCC1` it was 9.52%; in that of `N[C@@H]1CCN(Cc2cccc(N3CCOCC3)c2)C[C@H]1O`, 58.6%.
The result for `CS(=O)(=O)N1C[C@@H]2COC[C@H](C(=O)Nc3cnccn3)[C@@H]2C1` reads 45.2%.
In the case of `O=C(NCc1ccco1)[C@@H]1CC[C@@H]2[C@@H](CCN2CC2CC2)O1` it was 12.3%.
Regarding `COc1ccccc1CNc1ncc(-c2cc(C)no2)c(C(C)C)n1`, the INHIBITION is on record as 79.7%.
In the case of `Cc1cc(C(=O)CN2CCN(c3ncccn3)CC2)c(C)n1C(C)C` it was 26.4%.
For the compound `O=C(NC[C@H]1OC[C@@H]2CCN(Cc3ccco3)C[C@@H]21)c1ccsc1`, the INHIBITION is listed as 23.5%.
The result for `Cc1nn(C)c(Cl)c1C1CCCN1c1ncnc2sccc12` (centres undefined) reads 42.6%.
The result for `Cc1noc(C)c1CCC(=O)N[C@@H]1CCC[C@@H](Oc2cccnc2)[C@@H]1O` reads -27.1%; that for `COc1ccc(OC)c(CN(C)c2nc3c(cnn3C)c(=O)[nH]2)c1`, 4.3%; that for `Cc1cc(C)c2ncn(CCC(C)O)c(=O)c2c1` (centres undefined), 6.28%.
In the case of `CCc1cc(CN(C)C(=O)c2cnon2)on1` it was -40.6%; in that of `O=c1[nH]ncc(NCCOc2ccc3c(c2)OCO3)c1Cl`, 20.3%.
In the case of `CC(C)N(C)C[C@H]1OC[C@@H]2CCN(Cc3cccc(C#N)c3)C[C@@H]21`, the INHIBITION was 23.3%.
The result for `COCCN1CCN(C)C2(CCN(C(=O)c3ccnnc3)CC2)C1=O` reads 39.4%; that for `CC(NCc1ccccc1O)c1ccc(-n2ccnc2)cc1` (centres undefined), 61.9%.
In the case of `CCC(O)CN1CCN(C(=O)c2cccn2Cc2cccnc2)CC1` (centres undefined) it was 7.12%; in that of `O=C(c1ccncc1)N1CC[C@@H]2CN(C3CCOCC3)CCO[C@@H]2C1`, 23.1%.
Consider `Cc1cnc(N2CCCC3(CCCN3CC(=O)N(C)C)C2)nc1` (centres undefined), for which the INHIBITION is 79.2%.
The result for `O=C(Nc1ccccc1)C1CN(CC2CCOCC2)CC12CCOCC2` (centres undefined) reads -42.9%; that for `CC1(C(=O)N2CCOCC2)CN(CC2CCOCC2)CCO1` (centres undefined), 7.25%; that for `Cc1ncc(-c2ccnc(N3CCCCCC3)n2)c(-c2cccnc2)n1`, 12.7%.
The result for `Cn1nc(C(=O)N2CCCCC2c2nc3cc(F)ccc3[nH]2)ccc1=O` (centres undefined) reads 11.8%.
The result for `CN(C)c1ncc(-c2cncn2CCc2ccc3c(c2)OCCO3)cn1` reads -12.3%; that for `O=C(CN1CCCC(O)C1)NC(=O)NCc1cccs1` (centres undefined), 43.4%; that for `CN1CCC(N(Cc2ccncc2)C(=O)COCC2CCCCO2)CC1` (centres undefined), 17.2%.
`Cc1ccc2c(c1C)OCC2NCc1ccc(C#N)cc1` (centres undefined): the INHIBITION was 40.9%.
For the compound `CC(C)C[C@H](NC(=O)NC1CCS(=O)(=O)C1)C(=O)NCc1cccnc1` (some centres undefined), the INHIBITION is listed as 44.9%.
The result for `CCOCc1ncn2c1CN(C(=O)Nc1ccccc1)CC2` reads -27%.
In the case of `NCC1CCCN(c2nc(-c3ccccc3)nc3c2CCNCC3)C1` (centres undefined) it was 19.5%.
The result for `CCCN1C(=O)CC(N2CCN(c3ccc(F)cc3)CC2)C1=O` (centres undefined) reads -34.7%; that for `COCCc1noc(CN(C)c2nc(C)nc(C)c2C)n1`, 47.6%.
For `FC(F)(F)C1CCc2nnc(CNCc3cccs3)n2C1` (centres undefined), the INHIBITION turned out to be 26%.
In the case of `CN1CCC(N(C)CCC(=O)N2CCC(Cc3ccc(F)cc3)CC2)C1` (centres undefined) it was 66.4%; in that of `CC(C)COCC1CN(Cc2ccc3c(c2)OCO3)Cc2ncn(C)c21` (centres undefined), 55.1%.
`CCN1CC(NC(=O)Nc2nc(C)n(C(C)C)n2)CC1=O` (centres undefined): the INHIBITION was 64.4%.
Consider `Cc1nc(C)n(CC2CCCCN2CCc2ccncc2)n1` (centres undefined), for which the INHIBITION was 4%.
In the case of `Cc1cn2c(n1)CCC(NS(=O)(=O)c1ccc(C)s1)C2` (centres undefined) it was 34.4%.
In the case of `Cn1nccc1C1CCN(Cc2cnn(-c3ccccc3)n2)CC1`, the INHIBITION stood at 81.2%.
The result for `Cn1ccnc1C(=O)NC[C@@H]1OC[C@H]2CN(S(C)(=O)=O)CC[C@H]21` reads 64.7%.
In the case of `N#Cc1ccc(C(=O)O)nc1C=Cc1cccc(Br)c1` it was 39.4%; in that of `CC(NC(=O)NCCCO)c1ccc2c(c1)NC(=O)CO2` (centres undefined), -11.4%; in that of `CC(C)(C)n1nc(C(=O)NCC2(C(N)=O)CCOCC2)cc1C1CC1`, 21.7%.
The result for `CCc1ccc(NC(=O)N2Cc3c(CN(C)C)nn(C)c3C2)cc1` reads 33%; that for `O=C(Nc1cccc(CNCc2cccs2)c1)C1CCCC1`, 36.9%; that for `O=C(CC1Cn2ncnc2NC1=O)Nc1ccc(F)c(F)c1` (centres undefined), 26.7%.
In the case of `CC(C)c1nc(CNc2ccc(CNS(C)(=O)=O)cc2)cs1`, the INHIBITION amounted to -72.8%.
Turning to `COc1cccc(-c2nccnc2C2CCN(C(C)=O)CC2)c1`, the INHIBITION is recorded as 57.4%.
In the case of `CN(Cc1nc(-c2ccco2)no1)C1CCCN(c2cccnn2)C1` (centres undefined) it was 20.1%.
The result for `Cc1cnn(CC2CCN(c3cc(C(C)C)nc4ccnn34)CC2)c1` reads 21.2%.
The result for `COc1ccc(OC)c(CNC(=O)N2CCC(n3cncn3)CC2)c1` reads 21%.
For the compound `CN1CCN(C(=O)c2ccc(=O)n(C)c2)Cc2ccccc21`, the INHIBITION is recorded as 40.3%.
In the case of `COCCN(Cc1ccoc1)S(=O)(=O)c1ccc(F)c(Cl)c1` it was -31.7%; in that of `O=C(c1ccco1)N1CCCC2(CN(Cc3ccc(F)cc3)CCO2)C1` (centres undefined), -1.83%.

Source of the values: ChEMBL document CHEMBL4513216, “Probing the Open Global Health Chemical Diversity Library for Multistage-Active Starting Points for Next-Generation Antimalarials” (ACS Infect Dis, 2020).
